PubChem BioAssay (Tox21)
Records with an inconclusive call do not appear. Active and inactive are the calls of the source. Unless noted, calls follow the shape of the dose curve; as a rule, active = well fitted curve in the direction sought with a large enough effect in the repeat runs; inconclusive = weak or mixed curves; inactive = no such curve, though single readings can be large; an effect the other way counts as inactive or inconclusive.

Columns and labels:
[1] = Caspase-3/7 induction in HepG2 cells by small molecules, qHTS assay (AID 1346978); also: nearly all actives have a fitted effect of over 15% in size
Method in brief: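 Wild-type HepG2 cells, 2,000/well, settled 5 hr at 37 C and 5% CO2, then compound-treated for 17 hr; caspase-3/7 activity read by luminescent Caspase-Glo 3/7 after 30 min at room temperature.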

[2] = Caspase-3/7 induction in CHO-K1 cells by small molecules, qHTS cell viability counter screen (AID 1346979); also: nearly all actives have a fitted effect of over 35% in size; also: potency is read from the fitted curve at half-maximal effect
Method in brief: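 CellTiter-Fluor viability check, qHTS format: wild-type CHO-K1, 16hr compound treatment, 1hr reagent incubation, fluorescence read.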

[3] = Caspase-3/7 induction in CHO-K1 cells by small molecules, qHTS assay (AID 1346980); also: nearly all actives have a fitted effect of over 15% in size
Method in brief: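 Wild-type CHO-K1 cells exposed to compounds for 17hr at 37 C, 5% CO2. Caspase-3/7 activity then measured by Caspase-Glo 3/7 luminescence after 30min at room temperature.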

[4] = Caspase-3/7 induction in HepG2 cells by small molecules, qHTS cell viability counter screen (AID 1346981); also: nearly all actives have a fitted effect of over 30% in size; also: potency is read from the fitted curve at half-maximal effect
Method in brief: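 Cell viability is measured as a cytotoxicity counter screen alongside the Caspase-Glo 3/7 readout in identical wells. Wild-type HepG2 cells are treated with test compounds for 16 hr at 37 C before CellTiter-Fluor addition and a 1-hr incubation.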

[5] = target: Nuclear receptor subfamily 1 group I member 2 (Homo sapiens) (UniProt O75469); test: Human pregnane X receptor (PXR) small molecule agonists, qHTS assay (AID 1346982); also: nearly all actives have a fitted effect of over 35% in size; also: potency is read from the fitted curve at half-maximal effect
Method in brief: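 Cells: HepG2 stably carrying PXR-Luc. Medium held 5% charcoal-stripped FBS. Compounds in DMSO added after 5 hr plating, incubated 24 hr, then luminescence quantified with ONE-Glo.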

[6] = target: Nuclear receptor subfamily 1 group I member 2 (Rattus norvegicus) (UniProt Q9R1A7); test: Rat pregnane X receptor (rPXR) activation by small molecules, qHTS assay (AID 1346983); details: rPXR luciferase reporter cells, One-Glo luminescence, 24 h; max activation: active compounds read high; also: nearly all actives have a fitted effect of over 20% in size
Method in brief: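 Cell-based rPXR activation assay: rPXR cells, 2,000 per well, rested 5hr at 37 C, then exposed to compounds in DMSO for 24 hr at 37 C. Luciferase activity read by One-Glo luminescence after 30 min at room temperature.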

[7] = target: Nuclear receptor subfamily 1 group I member 2 (Homo sapiens) (UniProt O75469); test: CYP3A4 induction through human pregnane X receptor (PXR) by small molecules, qHTS assay (AID 1346984); also: nearly all actives have a fitted effect of over 40% in size; also: potency is read from the fitted curve at half-maximal effect
Method in brief: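 Quantitative HTS in DPX-2 cells, i.e. HepG2 transfected with PXR response element and CYP3A4-promoter luciferase. Compounds in DMSO incubated 24hr at 37C; then P450-Glo CYP3A4 substrate, 3uM final, 3hr; One-Glo luminescence.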

[8] = target: Nuclear receptor subfamily 1 group I member 2 (Homo sapiens) (UniProt O75469); test: Human pregnane X receptor (PXR) activation by small molecules, qHTS assay (AID 1346985); also: nearly all actives have a fitted effect of over 40% in size; also: potency is read from the fitted curve at half-maximal effect
Method in brief: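 DPX-2 cells (HepG2 co-transfected with a PXR response element and a CYP3A4-promoter luciferase construct) were seeded at 2,000 per well, rested 5 hr at 37C, then exposed to DMSO-dissolved compounds for 24 hr. Activation was read as luciferase luminescence.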

[9] = Human pregnane X receptor (PXR) small molecule agonists, qHTS cell viability counter screen (AID 1346977); also: nearly all actives have a fitted effect of over 50% in size; also: potency is read from the fitted curve at half-maximal effect
Method in brief: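 Tox21 qHTS format; PXR-Luc HepG2, 2,000/well, charcoal-stripped FBS 5%. Cpd exposure 24hr. Read: CellTiter-Fluor fluorescence, multiplexed with luciferase.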

[10] = target: Acetylcholinesterase (Homo sapiens) (UniProt P22303); test: Acetylcholinesterase (AChE) small molecule antagonists: colormetric cell-based qHTS assay (AID 1347395; calls by dose curve; also: nearly all actives have a fitted effect of over 30% in size; also: potency is read from the fitted curve at half-maximal effect)
Method in brief: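 AChE inhibition read colorimetrically via DTNB–thiocholine in SH-SY5Y cells. Compound 30 min, substrate 90 min, both 37 C.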
% is scaled to controls: 0 for no effect and ±100 for the full control effect.

Chain of Nuclear receptor subfamily 1 group I member 2 (Homo sapiens) (O75469 whole entry, looked up): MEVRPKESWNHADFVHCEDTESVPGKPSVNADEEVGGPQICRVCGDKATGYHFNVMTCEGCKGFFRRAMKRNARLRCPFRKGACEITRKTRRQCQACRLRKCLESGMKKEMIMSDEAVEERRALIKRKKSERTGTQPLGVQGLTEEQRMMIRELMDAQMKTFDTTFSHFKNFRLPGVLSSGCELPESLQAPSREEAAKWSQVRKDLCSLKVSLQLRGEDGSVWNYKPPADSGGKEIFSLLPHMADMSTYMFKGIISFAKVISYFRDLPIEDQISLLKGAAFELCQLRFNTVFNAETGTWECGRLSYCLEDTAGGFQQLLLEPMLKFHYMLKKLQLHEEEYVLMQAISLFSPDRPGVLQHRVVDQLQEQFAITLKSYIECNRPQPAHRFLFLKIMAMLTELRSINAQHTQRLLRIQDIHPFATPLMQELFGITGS
Chain of Nuclear receptor subfamily 1 group I member 2 (Rattus norvegicus) (Q9R1A7 whole entry, looked up): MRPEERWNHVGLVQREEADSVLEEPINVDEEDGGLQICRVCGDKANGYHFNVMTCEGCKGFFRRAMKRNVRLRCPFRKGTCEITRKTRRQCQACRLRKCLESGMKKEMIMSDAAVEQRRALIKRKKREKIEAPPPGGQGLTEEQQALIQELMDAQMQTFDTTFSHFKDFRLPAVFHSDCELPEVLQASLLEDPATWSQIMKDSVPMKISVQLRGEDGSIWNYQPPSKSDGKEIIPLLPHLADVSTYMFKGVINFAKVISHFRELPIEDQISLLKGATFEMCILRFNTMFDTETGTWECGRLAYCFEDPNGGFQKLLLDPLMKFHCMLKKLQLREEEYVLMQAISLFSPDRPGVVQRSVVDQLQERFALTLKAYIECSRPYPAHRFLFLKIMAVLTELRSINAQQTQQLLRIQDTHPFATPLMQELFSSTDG
Chain of Acetylcholinesterase (Homo sapiens) (P22303 whole entry, looked up): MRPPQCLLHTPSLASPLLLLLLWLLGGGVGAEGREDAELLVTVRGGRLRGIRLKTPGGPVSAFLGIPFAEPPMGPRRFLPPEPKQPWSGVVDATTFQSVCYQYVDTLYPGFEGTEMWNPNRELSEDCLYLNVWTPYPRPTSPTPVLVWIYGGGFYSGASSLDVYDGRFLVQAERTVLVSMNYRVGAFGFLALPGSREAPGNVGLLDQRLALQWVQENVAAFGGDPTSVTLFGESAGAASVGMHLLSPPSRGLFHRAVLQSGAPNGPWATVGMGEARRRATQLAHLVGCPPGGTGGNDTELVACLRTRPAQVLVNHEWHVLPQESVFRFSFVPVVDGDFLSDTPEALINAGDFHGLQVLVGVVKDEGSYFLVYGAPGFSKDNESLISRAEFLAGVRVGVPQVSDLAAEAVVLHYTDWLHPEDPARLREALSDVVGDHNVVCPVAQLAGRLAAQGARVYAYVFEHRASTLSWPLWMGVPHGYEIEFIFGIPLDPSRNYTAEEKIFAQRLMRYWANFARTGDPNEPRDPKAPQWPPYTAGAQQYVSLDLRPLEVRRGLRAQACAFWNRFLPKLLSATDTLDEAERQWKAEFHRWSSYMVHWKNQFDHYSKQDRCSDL

NC(=O)c1cc([N+](=O)[O-])cc([N+](=O)[O-])c1
inactive: Potency [1] | Potency [2] | Potency [3] | Potency [4] | Potency [5] | max activation [6] -0.752% | Potency [7] | Potency [8]

N#CC(CCc1ccc(Cl)cc1)(Cn1cncn1)c1ccccc1 (stereo not drawn)
active: Potency [9] 61.1 µM | Potency [2] 43.3 µM | Potency [4] 48.6 µM | Potency [5] 19.3 µM
inactive: Potency [10]

Fc1ccc(C2(Cn3cncn3)OC2c2ccccc2Cl)cc1 (stereo not drawn)
inactive: Potency [1] | Potency [3] | Potency [4] | Potency [10]

C#C[C@]1(O)C=C[C@H]2[C@@H]3CCC4=CC(=O)CC[C@@H]4[C@H]3CC[C@@]21CC
active: Potency [5] 29.8 µM
inactive: Potency [9] | Potency [1] | Potency [3] | Potency [4] | max activation [6] -1.56% | Potency [7] | Potency [8] | Potency [10]

CC1(C(=O)Nc2ccc(O)c(Cl)c2Cl)CCCCC1
active: Potency [5] 19.3 µM
inactive: Potency [9] | Potency [1] | Potency [3] | Potency [4] | Potency [10]

O=C(CCCN1CCC(n2c(=O)[nH]c3ccccc32)CC1)c1ccc(F)cc1
inactive: Potency [1] | Potency [2] | Potency [3] | Potency [4] | max activation [6] -1.58% | Potency [7] | Potency [8]
active: Potency [5] 13.3 µM

CCOP(=S)(OCC)SCSP(=S)(OCC)OCC
inactive: Potency [1]
active: Potency [5] 5.45 µM

COc1ccc2c(c1OC)CN1CCc3cc4c(cc3C1C2)OCO4 (stereo not drawn)
inactive: Potency [9] | Potency [1] | Potency [3] | Potency [5] | max activation [6] 0.596% | Potency [7] | Potency [8]
active: Potency [10] 8.71 µM

CC1(C)COP(Oc2ccccc2)OC1
inactive: Potency [1] | Potency [2] | Potency [3] | Potency [5] | Potency [10]

C[C@]12CC[C@H]3[C@@H](CCC4=CC(=O)CC[C@@]43C)[C@@H]1CC[C@@H]2C(=O)O
inactive: Potency [9] | Potency [1] | Potency [3] | Potency [4] | Potency [5] | Potency [10]

C=C(C)[C@@H]1CC=C(C=O)CC1
inactive: Potency [9] | Potency [1] | Potency [3] | Potency [4] | Potency [10]

CCOC(=O)/C=C(C)/C=C/C[C@@H](C)CCCC(C)C
inactive: Potency [9] | Potency [1] | Potency [4] | max activation [6] -2.62% | Potency [7] | Potency [8]

CC(C(O)c1ccccc1)N(C)C/C=C/c1ccccc1 (stereo not drawn)
inactive: Potency [1] | Potency [2] | Potency [3] | Potency [5]

CC(CCc1ccccc1)NC(C)C(O)c1ccc(O)cc1 (stereo not drawn)
inactive: Potency [1] | Potency [2] | Potency [3] | Potency [4] | Potency [5] | Potency [10]

CC(C)(C)NCC(O)c1cc(Cl)c(N)c(Cl)c1 (stereo not drawn)
inactive: Potency [1] | Potency [2] | Potency [3] | Potency [5] | max activation [6] -2.23% | Potency [7] | Potency [8] | Potency [10]

CC(C)CC#N
inactive: Potency [9] | Potency [1] | Potency [4] | Potency [10]

CCN(CC)C(=O)[C@@H]1C=C2c3cccc4[nH]cc(c34)C[C@H]2N(C)C1
active: Potency [2] 89.8 µM | Potency [5] 80 µM | Potency [10] 73.8 µM
inactive: Potency [1] | Potency [3]

O=C(Nc1ccccc1)c1ccccc1I
active: Potency [5] 68.6 µM
inactive: Potency [9] | Potency [1] | Potency [3] | Potency [4] | Potency [10]

COc1cc(C[C@@H](C)N)c(OC)cc1C
inactive: Potency [1] | Potency [2] | Potency [3] | Potency [4] | Potency [5] | Potency [10]

CCOC(=O)NC(=S)Nc1ccccc1NC(=S)NC(=O)OCC
inactive: Potency [9] | Potency [1] | Potency [3] | Potency [4] | Potency [10]
active: Potency [5] 27.3 µM

CCOC(=O)C1(c2ccccc2)CCN(CCc2ccc(N)cc2)CC1
active: Potency [5] 3.76 µM
inactive: Potency [1] | Potency [2] | Potency [3] | Potency [4]

CCN(CC)CCOC(=O)C(C)(c1ccccc1)c1ccccc1
inactive: Potency [1] | Potency [2] | Potency [3] | Potency [4] | max activation [6] 7.07% | Potency [10]
active: Potency [5] 13.3 µM | Potency [7] 7.94 µM | Potency [8] 8.91 µM

CC1COC2(c3ccccc3Cl)c3cc(Cl)ccc3NC(=O)CN12 (stereo not drawn)
active: Potency [5] 23.7 µM
inactive: Potency [9] | Potency [1] | Potency [3] | Potency [4] | Potency [10]

COC(=O)COc1ccc(Cl)cc1Cl
inactive: Potency [9] | Potency [1] | Potency [3] | Potency [5] | Potency [10]

O=C(O)C(Br)CBr (stereo not drawn)
active: Potency [5] 62.2 µM
inactive: Potency [9] | Potency [1] | Potency [4] | Potency [10]

C#CCN1C(=O)COc2cc(F)c(N3C(=O)C4=C(CCCC4)C3=O)cc21
inactive: Potency [9] | Potency [1] | Potency [3] | Potency [10]

Nc1c(Br)cc([N+](=O)[O-])cc1[N+](=O)[O-]
active: Potency [2] 55.1 µM | Potency [5] 55.1 µM | Potency [10] 36 µM
inactive: Potency [1]

CCN(CC)c1nc(C)cc(OP(=S)(OC)OC)n1
inactive: Potency [9] | Potency [1] | Potency [3] | Potency [5]

CN(C)CCc1ccc(O)cc1
inactive: Potency [9] | Potency [1] | Potency [3] | Potency [5] | max activation [6] -2.69% | Potency [7] | Potency [8] | Potency [10]

N#CC(O)c1ccccc1 (stereo not drawn)
inactive: Potency [9] | Potency [1] | Potency [3] | Potency [10]

Nc1cc2c3c(c1)C(c1ccccc1)=N[C@@H](NC(=O)c1cccnc1)C(=O)N3CC2
active: Potency [5] 61.1 µM
inactive: Potency [9] | Potency [1] | Potency [3] | Potency [4] | Potency [10]

Fc1cc(Br)ccc1CBr
inactive: Potency [9] | Potency [1] | Potency [3] | Potency [4] | Potency [5]

CC1=C(C(=O)Nc2ccccc2)S(=O)(=O)CCO1
active: Potency [2] 61.1 µM
inactive: Potency [1] | Potency [3] | Potency [5] | Potency [10]

CCC(=O)C(CCN(C)C)(c1ccccc1)c1ccccc1
active: Potency [5] 16.8 µM
inactive: Potency [1] | Potency [2] | Potency [3] | Potency [10]

O=C1OC(CCN2CCCCC2)OC1(c1ccccc1)c1ccccc1 (stereo not drawn)
inactive: Potency [9] | Potency [1] | Potency [3] | Potency [4] | Potency [5] | Potency [10]
